Screening results from PubChem.
Compounds with a hit are over-represented: about 2.3% of the library has one in this group of screens.
M1 PAM parental: nonselective activator or artifact in parental CHO-K1 calcium assay; ATP EC20, Fluo-8 calcium fluorescence; 0% at ATP EC20, 100% at ATP max; activation, % at 3 µM; AID 602247; hit rate 0.02% among 360,000;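 active means activation above the run cutoff, the mean activation of all test compounds plus 3 SD, cut at about 40% in these data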;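 further: peak over basal fluorescence ratio in a 140 s read after ATP addition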
CHRM1 PAM: potentiates human M1 receptor response to acetylcholine | P11229 | CHO-K1 hM1, Fluo-8 calcium fluorescence, ACh EC20; 0% = ACh EC20, 100% = maximal ACh | activation, % at 3 µM | hit rate 0.088% among 360,000; in the data active means activation above about 19%, passing the limit was not always enough
Target sequence (P11229 whole entry, looked up): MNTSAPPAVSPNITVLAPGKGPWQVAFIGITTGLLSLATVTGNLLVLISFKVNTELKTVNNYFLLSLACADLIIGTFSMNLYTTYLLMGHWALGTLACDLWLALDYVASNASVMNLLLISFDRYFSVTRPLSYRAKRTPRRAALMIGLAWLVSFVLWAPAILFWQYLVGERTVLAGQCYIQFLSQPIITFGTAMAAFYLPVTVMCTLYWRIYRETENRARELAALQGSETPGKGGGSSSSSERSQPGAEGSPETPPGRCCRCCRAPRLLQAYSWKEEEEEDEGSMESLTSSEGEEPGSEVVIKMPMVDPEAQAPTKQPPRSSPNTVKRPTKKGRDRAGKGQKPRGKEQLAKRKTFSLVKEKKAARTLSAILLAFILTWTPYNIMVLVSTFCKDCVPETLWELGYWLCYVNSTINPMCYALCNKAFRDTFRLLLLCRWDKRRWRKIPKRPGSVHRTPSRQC
CHRM1 agonist: human M1 muscarinic receptor agonism; CHO-K1 hM1, Fluo-8 calcium fluorescence, agonist mode; 0% DMSO, 100% acetylcholine EC100; activation, % at 3 µM; hit rate 0.33% among 360,000; P11229; AID 588814;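 active means activation above the run's mean compound activation plus 3 SD, cut at about 16% in these data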;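 further: peak over basal fluorescence ratio within a 140 s kinetic read after compound addition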
CHO-K1 Ca antag: nonselective inhibitor or artifact in parental CHO-K1 cells. ATP-induced calcium, Fluo-8 fluorescence. inhibition, % at 3 µM. hit rate 0.6% among 360,000;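 active means inhibition above a per-plate cutoff, the plate's mean sample inhibition plus 3 SD, cut at about 24% in these data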;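 further: 0% = DMSO plus EC80 ATP and 100% = DMSO alone without ATP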
M1 antag: human CHRM1 antagonism | P11229 | CHO-K1 hM1, Fluo-8 calcium fluorescence, ACh EC80 antagonist | inhibition, % at 3 µM | hit rate 1.3% among 360,000 | AID 588852;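 active means percent inhibition above its own plate's cutoff, namely the mean of that plate's compound wells plus 3 SD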;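 further: peak over basal fluorescence ratio during 140 s after agonist addition; 0% = ACh EC80 plus DMSO and 100% = DMSO alone without agonist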
M1 ag parental: M1 agonist counterscreen hit in parental CHO-K1 cells; Fluo-8 calcium fluorescence; scaled to maximal ATP response, vehicle zero; AID 602248; hit rate 0.48% among 360,000; activation, % at 3 µM; in the data active means activation above about 15%;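 further: untransfected CHO-K1 host cells lacking M1 receptor as counterscreen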
* hit, by the source's call; . = no result given.

SMILES	M1 PAM parental	CHRM1 PAM	CHRM1 agonist	CHO-K1 Ca antag	M1 antag	M1 ag parental
CC(C)Cn1c(-c2ccccc2F)n[nH]c1=S	-4.5	7.4	-3.2	-12.6	-10.1	0.2
Cn1c(SCCN2CCCC2)nnc1C1CCN(S(=O)(=O)c2ccc(F)cc2)CC1	7.0	-23.6	-11.8	-11.3	32.6*	0.7
O=C(NCCN1CCC(n2c(=O)[nH]c3ccccc32)CC1)c1ccc(F)c(F)c1	-1.7	.	.	-2.1	.	1.3
CCCCn1c2ccccc2c2nnc(SCCN3CCCCC3)nc21	-12.8	-28.2	-10.2	14.9	54.9*	0.1
CC(Sc1nc2ccccc2c(=O)n1CC1CCCO1)C(=O)Nc1ccc(S(N)(=O)=O)cc1 (stereo unspecified)	-1.7	8.9	-0.2	-2.9	-30.4	0.1
O=C(CN1CCCCC1)N1CCCc2ccccc21	13.9	-8.6	-15.1	-17.7	7.9	0.4
CCOc1cccc(/C=C(/C#N)c2nc3ccccc3[nH]2)c1OCC(=O)O	13.9	4.2	-0.7	-3.5	-10.7	1.0
Cc1ccc(S(=O)(=O)N2CCC(NC(=O)OC(C)C)CC2)cc1	15.5	2.0	-9.3	-0.4	-5.0	0.0
O=C(Nc1ccc(Oc2ccccc2)cc1)c1csc([C@@H]2O[C@H](CO)[C@@H](O)[C@H]2O)n1	4.4	-13.8	1.4	2.0	34.0*	5.8
Cc1ccc(NC(=O)c2ccc(CN3CCc4ccccc4C3)cc2)cc1	18.2	-10.3	-3.6	-9.9	4.7	0.5
Nc1nc2ccccc2n1S(=O)(=O)c1ccc([N+](=O)[O-])cc1	10.3	-30.7	-10.6	-4.2	30.5	0.8
Cc1ccccc1NC(=O)NC(C)(C)CC(C)(C)C	13.3	2.1	-1.2	-12.2	-8.6	19.3*
CS(=O)CSc1nc2c(cc1C#N)CCCC2 (stereo unspecified)	-1.1	-35.9	-11.8	-4.2	95.2*	-0.1
CC1CCCN(CCCNC(=O)C2CCCN(c3ncnc4c3nc3n4CCCCC3)C2)C1 (stereo unspecified)	17.3	2.1	-5.3	-5.6	5.3	-0.7
O=C1c2cccc3c(O)ccc(c23)C(=O)N1Cc1ccco1	-3.9	-23.0	68.2*	26.1*	30.3*	65.3*
CN1CCN(c2ccc(NC(=O)COc3ccccc3Cl)cc2)CC1	8.4	-2.3	-6.3	-3.5	-34.6	1.1
C=CCOc1ccc(/C=C/C(=O)OCC(=O)N(C)CC(=O)Nc2ccccc2Cl)cc1	-14.3	-5.4	-1.5	24.3*	12.5	2.1
COc1ccc(C2(C(=O)Nc3ccc(S(=O)(=O)Nc4nc(C)cc(C)n4)cc3)CCCC2)cc1OC	9.4	5.7	-1.7	-2.6	-5.3	-0.1
Cc1cccc(NC(=O)C2(c3ccc([N+](=O)[O-])cc3)CCCC2)c1	8.1	-4.5	4.3	2.7	12.3	19.4*
CCc1nc2ccc(C(=O)Nc3cc(-c4ccccc4)ccc3OC)cn2c1N(C)Cc1nccs1	-1.5	-14.8	-2.5	4.9	29.0	4.4
Cc1c(C(=O)OC(C)C(C)C[N+](C)(C)C)oc2ccccc12 (stereo unspecified)	0.1	-23.6	-5.7	9.2	98.9*	0.0
CCOC(=O)c1ccc(CNC(=O)C2CCC(=O)N(CCc3ccccc3)C2)o1 (stereo unspecified)	11.5	2.3	-7.3	-8.6	-11.2	0.9
COc1cc(/C=N/NS(=O)(=O)c2ccc(Br)cc2)ccc1O	7.1	4.0	1.3	-5.2	-8.4	1.2
Cc1ccc(N2CCN(CCc3nc4cc(NC(=O)c5ccco5)ccc4n3C)CC2)cc1	-5.0	-22.4	-6.1	10.6	25.1*	0.6
O=C(O)CC(NC(=O)Cc1ccc([N+](=O)[O-])cc1)c1ccc2c(c1)OCO2 (stereo unspecified)	-9.7	14.7	-0.7	20.4	-7.5	-0.2
O=C1N/C(=C/c2ccc(N3CCCC3)cc2)C(=O)N1c1ccccc1	18.9	6.6	-0.6	-6.7	-13.5	1.8
CC[N+](C)(C)CC/C=C1/c2ccccc2Sc2ccc(Cl)cc21	-6.5	-24.2	-5.7	0.5	99.6*	0.7
